Compound activity as filed in PubChem.
Shown are actives, neighbours in structure and some others; about 4.1% of the full set was active somewhere.
hcDAF-12 act: H. contortus DAF-12 activation, primary screen. HEK293 hcDAF-12 lit1-tk-luc reporter, luminescence; 0% DMSO, 100% Δ7-dafachronic acid. activation, % at 6.8 µM. 1.4% of 370,000 active. AID 652067;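 active means activation above the mean of all tested compounds plus 3 SD, cut at about 5.5% in these data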
DAX1 inh-1: NR0B1 (DAX1) inhibition; inhibition, % at 6.75 µM; AID 504766; 0.99% of 340,000 active; HEK293 Gal4-DAX1 luciferase reporter, luminescence;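 active means inhibition above the mean over all tested compounds plus 3 SD, cut at about 4.2% in these data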;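 further: inhibition shows as a rise in luminescence from relieved DAX1 repression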
Target sequence (P51843 207-470 limits assumed): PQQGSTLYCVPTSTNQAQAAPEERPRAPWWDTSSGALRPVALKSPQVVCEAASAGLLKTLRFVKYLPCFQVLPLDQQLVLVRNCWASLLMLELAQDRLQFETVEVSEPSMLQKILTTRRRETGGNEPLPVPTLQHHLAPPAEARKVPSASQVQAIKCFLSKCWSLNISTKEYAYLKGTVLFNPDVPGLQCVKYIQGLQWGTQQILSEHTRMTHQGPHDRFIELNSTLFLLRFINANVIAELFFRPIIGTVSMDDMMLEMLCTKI
ssDAF12 agonist: activators of S. stercoralis DAF-12 nuclear receptor. activation, % at 6.8 µM. HEK293 ssDAF-12/GRIP1 lit1-tk-luc reporter, luminescence; % of 3 µM dafachronic acid response. AID 652126. 1% of 370,000 active;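 active means activation above the mean over all tested compounds plus 3 SD, cut at about 0.9% in these data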
DAX1 inh-2: blocks DAX1 repression of SF-1 activated StAR promoter; HEK293T StAR-luciferase reporter, SF-1/DAX-1 repression relief; inhibition, % at 6.8 µM; 1.1% of 370,000 active; AID 652010;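 active means inhibition above the mean over all tested compounds plus 3 SD, cut at about 3.6% in these data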;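 further: higher inhibition means more luminescence from relief of DAX-1 repression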
hgDAF-12 ag: agonists of H. glycines DAF-12 nuclear receptor; HEK293 GAL4-hgDAF12 UAS-luciferase reporter, agonist luminescence; normalized to butyrate control; 1.8% of 370,000 active; activation, % at 6.8 µM;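 active means activation above a cutoff set at the mean of all screened compounds plus 3 SD, cut at about 10% in these data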
Of the large screens only hits and unclear results are named; the others gave an inactive call.

COc1ccc(S(=O)(=O)N2CCCC2CNC(=O)C(=O)Nc2ccc(C)cc2)cc1 (stereo not drawn)	none
Cc1ccc(NC(=O)CN2C(=O)NC(C)(c3ccc4c(c3)OCO4)C2=O)cc1 (stereo not drawn)	none
COc1cccc(NC(=S)NC(=O)c2cncc(Br)c2)c1	DAX1 inh-1 4.5
COc1ccc(-c2ccnc3c(C(=O)O)cnn23)cc1	none
CCOC(=O)[C@@]12CN(C(=O)OC(C)(C)C)CC=C1N(Cc1ccc(OC)cc1)C(=O)[C@H]2CC(=O)NCc1cccs1	none (no result: DAX1 inh-1)
Cn1ccc(NC(=O)c2ccc(Cl)cc2Cl)n1	DAX1 inh-2 3.9
O=C(Cn1nnc(-c2ccncc2)n1)Nc1ccc(Cl)cc1	none (no result: DAX1 inh-1)
COc1ccccc1C(=O)NCc1nnc(SCC(=O)Nc2nccs2)n1C	DAX1 inh-1 8.3
Cn1nnnc1SCC(=O)Nc1ccc(S(=O)(=O)N2CCOCC2)cc1	none
Cn1c(COc2ccccc2Br)nc2ccccc21	DAX1 inh-1 6.0
CSc1ccccc1C(=O)NC1CCSc2ccccc21 (stereo not drawn)	hcDAF-12 act 5.7
CCOC(=O)c1cccc(NC(=O)/C=C/c2ccc3c(c2)OCO3)c1	none
C/C(=N\Nc1ccc(C(=O)O)cc1)c1ccc2c(c1)Nc1ccccc1S2	DAX1 inh-1 6.1
O=C1CC(N2CCOCC2)=NC(=O)N1c1ccc(Br)cc1	none (no result: DAX1 inh-1)
CC(=O)NCCc1nc2cc(NC(=O)c3ccc(Cl)cc3)ccc2n1C	hgDAF-12 ag 11.0
Cc1cc(C)c(C#N)c(SCC(=O)Nc2cc(C)on2)n1	hgDAF-12 ag 10.5
CCOc1ccc(-n2c(SCC(=O)Nc3ccc4cn[nH]c4c3)nnc2-c2ccc(C(C)(C)C)cc2)cc1	none (no result: DAX1 inh-1)
CCc1ccc(Nc2nc(C)cc(C)n2)cc1	hgDAF-12 ag 10.7
O=C(CSc1ccc2nnc(CCNC(=O)c3ccccc3)n2n1)NCc1ccco1	DAX1 inh-2 3.9
COc1ccc(Cc2c(-c3cccc(Cl)c3)nc3ccc(C)cn23)c(C)c1	DAX1 inh-2 4.0 (no result: DAX1 inh-1)
CSc1c(CC(=O)Nc2ccc(F)cc2)n(Cc2ccccc2)c2ccccc12	none
O=C(Nc1ccccc1C(=O)Nc1ccccc1)c1ccccc1Br	none
N#C/C(=C\c1ccc[nH]1)C(=O)Nc1ccccc1[N+](=O)[O-]	none
C(=N\Nc1nc(-c2ccccc2)cs1)/c1ccco1	hgDAF-12 ag 12.9
COc1cc(C(=O)OCC(C)=O)ccc1OCc1c(C)noc1C	none
O=C1/C(=C\c2ccc([N+](=O)[O-])cc2)CCc2ccccc21	hgDAF-12 ag 11.4
O=C(/C=C\c1ccco1)NC(=S)Nc1ccccc1O	none
CC1(C)CC(=O)C(C=Nc2ccccc2)=C(O)C1	none
CCn1c(SCC(=O)Nc2cc(C)on2)nc2c([nH]c3ccccc32)c1=O	hcDAF-12 act 6.0
CC(=O)Nc1ncc(N=Nc2cccc(C(F)(F)F)c2)s1	none
CCOc1ccc(/C=N/Nc2nc(C)cs2)c(O)c1	DAX1 inh-1 4.5
Cc1ccc2c3c(c(SCC(=O)Nc4nonc4C)nc2c1)CCCC3	hgDAF-12 ag 10.6
O=C(O)Cn1c(O)c(C2=c3ccccc3=NC2=O)sc1=O	none
CCOC(=O)c1cccc(NC(=O)c2ccccc2C)c1	hgDAF-12 ag 11
CC(=O)c1ccc(NC(=O)Nc2ccccc2)cc1	DAX1 inh-2 3.6, hgDAF-12 ag 13
O=c1c(Cl)c(N2CCOCC2)cnn1-c1nc2ccccc2[nH]1	DAX1 inh-2 4.2
Cc1ccc(Cc2cnc(NC(=O)C3CCCO3)s2)cc1 (stereo not drawn)	ssDAF12 agonist 1.0, hgDAF-12 ag 12.9
COc1ccc(C2=Nn3c(nnc3-c3ccccc3Cl)SC2)cc1OC1CCOC1 (stereo not drawn)	none
CC(C)(C)n1cnc2cc(NC(=O)c3ccccc3)ccc21	DAX1 inh-1 5.5, hgDAF-12 ag 11
CCCCCCN1C[C@H](O)[C@@H](n2cc(COC(=O)c3ccccc3)nn2)C[C@@H]1c1ccccc1	none
CCCCOc1ccc(C(=O)NC2CCCCN(C(C)C)C2=O)cc1 (stereo not drawn)	none (no result: DAX1 inh-1)
c1ccc(COc2ncnc3c2ncn3CCCN2CCN(c3ncccn3)CC2)cc1	none
CSc1nsc2nc(=O)c(/C=C3\C(C)=Nc4ccccc43)c(N)n12	ssDAF12 agonist 0.9
Fc1ccc(-n2c(-c3ccc4ccccc4n3)n[nH]c2=S)cc1	DAX1 inh-1 6.3
COc1cc(/C=C/C(=O)NC(=O)c2ccccc2O)ccc1O	none
Cc1ccccc1C1c2[nH]c3ccccc3c2C[C@H]2C(=O)N(C3CC3)CC(=O)N12 (stereo partly drawn)	hcDAF-12 act 6.4
O=C(O)Cn1ccc2ccccc21	hcDAF-12 act 5.7
Cc1ccnn1CC(=O)N/N=C/c1c[nH]c2ccccc12	none
C#CCNC(=O)C[C@H]1C[C@@]2(C(=O)OC)C(=C[C@H](C3CCCC3)O[C@@H]2C)N(CCC2=CCCCC2)C1=O	none (no result: DAX1 inh-1)
C[C@H](NC(=O)OCc1ccccc1)P(=O)(O)O	none (no result: DAX1 inh-1)
CC1CC(C)CN(CCCNC(=O)CN2C(=O)CSc3ccc(S(=O)(=O)N4CCCCC4)cc32)C1 (stereo not drawn)	DAX1 inh-2 3.6
Cc1cccc(C2c3[nH]c4ccccc4c3CCN2Cc2ccc(C)s2)n1 (stereo not drawn)	hcDAF-12 act 6.4, ssDAF12 agonist 1.0
COc1ccc(CN2CCC3CC2c2cc(Cl)ccc23)cc1 (stereo not drawn)	none
CC(=O)C(Sc1nc(N(C)C)nc(N(C)C)n1)C(=O)Nc1ccccc1 (stereo not drawn)	none
CCCN(Cc1cc(=O)[nH]c2ccccc12)C(=O)CC	none
CCc1ccn2cc(-c3cc(-c4ccccc4)no3)nc2c1	none
CC1CN(c2nc3ccccc3nc2SCC(=O)N2CCN(S(=O)(=O)c3ccccc3)CC2)CC(C)O1 (stereo not drawn)	none (no result: DAX1 inh-1)
O=C(COc1ccccc1Cl)Nc1cc(Cl)ccc1O	hcDAF-12 act 5.7, DAX1 inh-1 4.9, ssDAF12 agonist 1.6
O=C(O)C(=O)Cc1c[nH]c2ccccc12	ssDAF12 agonist 1.2
Cc1ccc(OCCCC(=O)NC2CCCCC2)cc1	DAX1 inh-1 5.0
CC(C)OCCCNc1ncnc2c1cnn2-c1ccccc1	hgDAF-12 ag 11.8
O=C(Cn1nnc2ccccc2c1=O)N[C@@H](Cc1c[nH]c2ccccc12)C(=O)O	ssDAF12 agonist 1.0
